Experimental data as given in a collection of fitness landscapes (doi:10.1126/science.1257360).
In all, about 140,000 sequences were measured (“enrichment ratio after two sorts for PhoP signalling”: median about 0, highest 2% from about 11 on). The sample as a whole holds a higher share of the highest values than the screen did.

B1: PhoQ; a variant is named by its letters at X, in order, P23837 (parent)
chain: MKKLLRLFFPLSLRVRFLLATAAVVLVLSLAYGMVALIGYSVSFDKTTFRLLRGESNLFYTLAKWENNKLHVELPENIDKQSPTMTLIYDENGQLLWAQRDVPWLMKMIQPDWLKSNGFHEIEADVNDTSLLLSGDHSIQQQLQEVREDDDDAEMTHSVAVNVYPATSRMPKLTIVVVDTIPVELKSSYMVWSWFIYVLSANLLLVIPLLWVAAWWSLRPIEALAKEVRELEEHNRELLNPATTRELTSLVRNLNRLLKSERERYDKYRTTLTDLTHSLKTPLXXLQXXLRSLRSEKMSVSDAEPVMLEQISRISQQIGYYLHRASMRGGTLLSRELHPVAPLLDNLTSALNKVYQRKGVNISLDISPEISFVGEQNDFVEVMGNVLDNACKYCLEFVEISARQTDEHLYIVVEDDGPGIPLSKREVIFDRGQRVDTLRPGQGVGLAVAREITEQYEGKIVAGESMLGGARMEVIFGRQHSAPKDE

Variants of: B1
Test: enrichment ratio after two sorts for PhoP signalling (ratio (wild type AVST 3.29)); higher = more functional
Settings: with PhoP (E. coli)

Variant	enrichment ratio
PSYG	≤ 0.25
EPIL	≤ 0.25
ISMM	5.78
LAMM	14.3
LLMM	≤ 0.25
LTMM	2.28
KAMM	≤ 0.25
IAMM	13.5
MTSV	0.634
NESV	≤ 0.25
QESV	29.9
AHSV	≤ 0.25
MKSV	≤ 0.25
QRSV	≤ 0.25
TESV	26.1
ARSV	≤ 0.25
AESV	14.8
MDSV	≤ 0.25
IESV	≤ 0.25
MESV	24.5
QPSV	≤ 0.25
IVVM	≤ 0.25
GAFT	≤ 0.25
TQPA	≤ 0.25
WQTI	≤ 0.25
MSAY	7.95

Variant	enrichment ratio
NSEQ	≤ 0.25
TQMY	12.5
NQMY	≤ 0.25
WQME	≤ 0.25
IQME	≤ 0.25
FQMY	≤ 0.25
TQME	17.2
KHFI	≤ 0.25
MHHY	≤ 0.25
RLFV	≤ 0.25
YTVF	0.29
ALVF	0.451
ACVF	11.9
ACHF	≤ 0.25
AWVF	≤ 0.25
ATVF	16.1
LWTN	≤ 0.25
FKQC	≤ 0.25
IVWE	≤ 0.25
GNIY	≤ 0.25
GNIS	5.86
GEIV	8.51
GEIC	45.3
GERC	≤ 0.25
GEFC	≤ 0.25
GEIY	23

Variant	enrichment ratio
GEIS	20.8
GGIY	2.45
IKLA	≤ 0.25
LNNT	≤ 0.25
FNGW	≤ 0.25
YVPF	≤ 0.25
LTCT	≤ 0.25
FKRE	≤ 0.25
TTCA	9.39
LPWS	≤ 0.25
GDTH	≤ 0.25
LVNA	≤ 0.25
HQNP	≤ 0.25
AKAT	3.68
ANKK	≤ 0.25
AIAT	19.3
KKAT	≤ 0.25
ANMT	12.2
AKMT	52.1
TKMT	6.64
AQMI	≤ 0.25
ANKA	≤ 0.25
NQMT	≤ 0.25
MEMT	≤ 0.25
AQMT	23.8
FGIN	≤ 0.25

Variant	enrichment ratio
RFYE	≤ 0.25
FYWY	≤ 0.25
ITNK	≤ 0.25
QYEG	≤ 0.25
HPNG	≤ 0.25
WHVS	≤ 0.25
TMMI	0.351
WHFQ	1.98
DQQP	≤ 0.25
FHPL	≤ 0.25
LVAW	0.304
AIMT	22.8
AKAR	≤ 0.25
ATMT	≤ 0.25
VHMT	≤ 0.25
AIAR	19.7
KKAR	≤ 0.25
SVWQ	≤ 0.25
KVQS	≤ 0.25
KAFM	≤ 0.25
YTFM	≤ 0.25
MAFM	14.7
GTFM	≤ 0.25
MKFM	≤ 0.25
MIGM	2.52
MIFM	15.8

Variant	enrichment ratio
NAFM	≤ 0.25
MTFM	17.1
DKSF	≤ 0.25
TGQA	3.89
FELW	≤ 0.25
SMMN	19.5
SMQH	14.9
SMIV	≤ 0.25
SMKH	≤ 0.25
SMNL	2.56
SMMH	15.6
SMGH	1.91
SMMV	17.9
SMTH	4.57
SMPV	≤ 0.25
SMWH	≤ 0.25
SMQN	≤ 0.25
NSPY	≤ 0.25
PHRW	≤ 0.25
NLYI	≤ 0.25
HIPQ	≤ 0.25
SEHH	≤ 0.25
NIQH	≤ 0.25
NTWT	≤ 0.25
PEAN	≤ 0.25
VIAY	≤ 0.25

Variant	enrichment ratio
PFVI	≤ 0.25
GNDM	≤ 0.25
GENQ	≤ 0.25
SMMC	16.1
DMMC	≤ 0.25
SMMS	14.6
SMMI	5.18
SMFC	≤ 0.25
SMMW	≤ 0.25
DVQM	≤ 0.25
PNYR	≤ 0.25
AGHK	≤ 0.25
HLLG	≤ 0.25
APLI	0.336
AALI	11.9
AADK	≤ 0.25
ADLI	16.8
AILI	1.77
ADLA	0.619
AHLI	4.17
KDLI	≤ 0.25
TDLI	16.1
AILT	6.15
